IL1B secr inh: inflammasome signaling inhibition, IL-1 beta readout; THP-1 LPS/ATP IL-1B secretion, AlphaLISA, 16 h; stronger effect = lower value; AID 743279; activity change, % at 57.5 µM; 4.7% of 360,000 active; in the data active means activity change below about -50%; inconclusive means mostly about -30% to -49%
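Secreted IL-1B measured by AlphaLISA bead assay after 16 h compound exposure of THP-1 cells; compounds (final up to 57.5 uM) added 1 h before LPS (250 ng/mL) and ATP (1.25 mM) stimulation; lower signal means less secretion.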
LDHA inh: inhibitors of human lactate dehydrogenase A. P00338. purified LDHA, NADH/diaphorase-resazurin fluorescence; stronger effect = lower value. activity change, % (values are at about 110 or 230 µM). 0.15% of 480,000 active; in the data active means activity change below about -30%; inconclusive means mostly about -25% to -30%;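 further: plate controls were DMSO wells for no effect and wells without enzyme for full effect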
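Human LDH5 at 2 nM final in Tris HCl pH 7.4 with 0.06 mM NADH and 0.2 mM pyruvate, reacted 5 minutes at room temperature. Remaining NADH coupled via diaphorase/resazurin; resorufin fluorescence read at 0 and 20 minutes, normalized to enzyme-free and DMSO wells.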
DT40 TDP1 CPT: growth inhibition of DT40 Tdp1-/-;hTDP1 cells with camptothecin (screen for TDP1 inhibitors); 12% of 420,000 active; Potency, µM (doses to about 46.2 µM), for inactives: at the top dose activity change, negative = growth inhibition, actives largely listed as inhibitors; chicken DT40 Tdp1-/-;hTDP1 cells + 20 nM CPT, ATP luminescence, 48 h; further: potency means the concentration at half of the fitted maximal effect; nearly all actives have a fitted effect of over 55% in size
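Chicken DT40 Tdp1-/- cells stably complemented with human TDP1 were seeded at 400 cells/well in medium containing 20 nM camptothecin, exposed to pin-transferred compounds, and grown at 37 °C for at least 48 hr. Viability was read as ATP luminescence.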
RORgamma inh: ROR gamma (mouse) transcription inhibition; Drosophila S2 Gal4-RORgamma UAS-luciferase reporter, 20 h; Potency, µM (highest dose often 53.6 µM), for inactives: top-dose activity change, negative = inhibition, actives largely listed as inhibitors; 5.4% of 310,000 active; AID 2551; further: potency means the concentration at half of the fitted maximal effect; nearly all actives have a fitted effect of over 60% in size
Target sequence (P51450 whole entry, looked up, the tested form may be a part): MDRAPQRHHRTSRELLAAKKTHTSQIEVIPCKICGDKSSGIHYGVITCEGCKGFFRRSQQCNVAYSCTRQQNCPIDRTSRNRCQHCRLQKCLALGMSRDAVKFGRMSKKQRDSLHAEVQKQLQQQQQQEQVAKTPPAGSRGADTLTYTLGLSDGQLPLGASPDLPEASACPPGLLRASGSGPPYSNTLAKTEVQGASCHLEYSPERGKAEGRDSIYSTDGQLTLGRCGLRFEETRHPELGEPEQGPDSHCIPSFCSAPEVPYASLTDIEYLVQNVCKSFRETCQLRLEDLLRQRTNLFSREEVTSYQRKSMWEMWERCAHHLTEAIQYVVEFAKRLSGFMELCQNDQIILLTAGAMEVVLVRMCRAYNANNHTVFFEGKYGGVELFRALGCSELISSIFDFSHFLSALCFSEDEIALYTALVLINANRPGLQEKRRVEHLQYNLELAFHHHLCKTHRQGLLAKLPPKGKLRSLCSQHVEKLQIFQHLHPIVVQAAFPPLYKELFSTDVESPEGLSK
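Stable Schneider cell line, Gal4 DNA-binding domain fused to ROR gamma, UAS-luciferase. Cmpd 1 hr RT → CuSO4 700 uM final → 20 hr RT → luciferase reagent 10 min → luminescence.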
Gal4-VP16 FLuc: counter-screen for ROR gamma inhibitors: Gal4-VP16 reporter; Drosophila S2 Gal4-VP16 UAS-luciferase, luminescence, 20 h; 3.5% of 310,000 active; Potency, µM (titrated, usually from 53.6 µM), without a hit: at the highest dose activity, negative = inhibition, most hits filed as inhibitors;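 further: Gal4-VP16 expression switched on by copper sulfate through the metallothionein promoter; potency means the concentration at half of the fitted maximal effect; nearly all actives have a fitted effect of over 50% in size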
TDP1 cell noCPT: qHTS for Inhibitors of human tyrosyl-DNA phosphodiesterase 1 (TDP1): qHTS in cells in absence of CPT. 15% of 420,000 active. Potency, µM (series often up to 46.2 µM), for the others: at the highest dose activity change, negative = growth inhibition, hits mostly inhibitors. DT40 Tdp1-/- hTDP1 cells, no CPT, ATP luminescence, 48 h. AID 686978, 2013; further: potency means the concentration at half of the fitted maximal effect; nearly all actives have a fitted effect of over 55% in size
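DT40 Tdp1-/-;hTDP1 cells, no CPT (DMSO vehicle only), 400 cells/well; compounds pin-transferred; ≥48 hr, 37 °C; CellTiter-Glo 30 min RT dark, luminescence read.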
* marks the source's active call; other numbers are inactive results; ? = inconclusive; . = no result shown; [ ] = dose if it differs, or a comment. Compounds with a hit are over-represented: about 18% of the library has one in this group of screens. Unless noted, the call rests on the fitted dose curve; in most records, active means well fitted curve in the direction sought with a large enough effect; inconclusive means small, poorly fitted or top-dose-only effect, or another doubt; inactive means no such curve, though single readings can be large; an effect the other way counts as inactive or inconclusive. Unless noted, on the % scale 0 is the no-effect control and ±100 the full control effect.

SMILES	IL1B secr inh	LDHA inh	DT40 TDP1 CPT	RORgamma inh	Gal4-VP16 FLuc	TDP1 cell noCPT
Cc1c(Cl)cccc1N=C1SCCN1C(=O)CN1C(=O)NC2(CCCC2)C1=O	-14	2	?	.	.	18µM*
C[C@@H]1C=C[C@](Cc2ccccc2)(C(=O)NCC2CC2)N1C(=O)c1ccccc1	8	1	18µM*	-3%	?	9.2µM*
CC(C)C(=O)N1CCN(c2ccccc2NC(=O)c2cccc3ccccc23)CC1	15	-6	?	51%	1%	16µM*
Cc1cc(N2CCN(C)CC2)nc2ccc(NC(=S)N3CCN(c4ccc(F)cc4)CC3)cc12	212	-2	?	?	-1%[10 µM]	10µM*
COC(=O)c1ccc2c(c1)NC(=O)C(N1CCOCC1)S2 (stereo not given)	-13	-7	-15%	-1%	15%	-17%
COc1cccc(CN2CCOc3ccc(C(O)c4cccnc4)cc3C2)c1 (stereo not given)	.	.	-1%[9.04 µM]	.	.	-1%
CC(C)(C)c1ccc(-c2n[nH]c(=S)n2CC2CCCO2)cc1 (stereo not given)	19	1	?	2.8µM*	10µM*	16µM*
CC(C)C[C@@H](CN=[N+]=[N-])N1CCN(CCc2ccccc2)CCC1=O	.	.	?	.	.	13µM*
CC1CCc2c(C(=O)NCc3ccco3)csc2C1 (stereo not given)	-79*	-2	?	?	12%	15µM*
CCCCn1nnnc1C(c1ccccc1)N1CCN(CC)CC1 (stereo not given)	34	-9	-22%	.	.	-11%
Cc1ccc(NC(=O)c2oc3ccccc3c2C)cc1C	.	0	.	.	.	.
CCOC(=O)[C@@H]1[C@H]2COc3ccc(Br)cc3[C@@H]2N2C(=O)N(c3ccc(Br)cc3)C(=O)[C@]12C	-9	0	-14%	2%	1%	?
COc1ccccc1C(=O)NC(=Nc1nc2ccccc2o1)NC(=O)c1ccccc1OC	63	-6	-27%	0.79µM*	?	?
Cc1cccc(C(=O)NC(Nc2cc(C)ccc2C)C(Cl)(Cl)Cl)c1 (stereo not given)	.	7	.	.	.	.
CC1Sc2ccc(S(=O)(=O)N3CCC(C(=O)Nc4cccc(Cl)c4)CC3)cc2NC1=O (stereo not given)	?	-5	?	?	?	18µM*
CCOc1ccc(N=Nc2c(C)[nH]n(-c3ccccc3)c2=O)cc1	17	0	10%	10%	0%	3%
CCOc1cc2[nH]c(=O)n(CCCN3CCN(c4ccc(OC)cc4)CC3)c(=O)c2cc1OCC	-14	-2	?	2%	1%	?
Cc1ccc(Cl)cc1NC(=O)c1cnn2c1NC(c1ccco1)CC2C(F)(F)F (stereo not given)	?	-1	?	16%	-9%	?
O=C(c1ccc2c(c1)N(Cc1ccc(F)cc1)C(=O)c1ccccc1S2=O)N1CCOCC1 (stereo not given)	.	-3	-10%	.	.	3%
COc1ccc(-c2noc(CCCC(=O)NC3CCCC3)n2)cc1	-13	-2	16µM*	4.5µM*	14µM*	16µM*
COc1ccc(/C=C2\SC(=O)N(CCNC(=O)C3=COCCO3)C2=O)cc1	15	-1	1.3µM*	.	.	1.3µM*
CC1=CC(C)(C)N(C(=O)CN2C(=O)c3ccccc3C2=O)c2ccc(C)cc21	0	1	?	?	20µM*	-26%
N#Cc1nc(-c2ccco2)oc1N1CCN(C(=O)c2ccc(F)cc2)CC1	.	12	.	.	.	.
Cc1cccc(C(=O)N(Cc2nc3ccccc3c(=O)[nH]2)C2CCCCC2)c1	0	-8	?	?	-6%	?
Cc1ccc2c(CN(C)CCOc3ccccc3F)cc(=O)oc2c1C	.	-3	.	.	.	.
SMILES	IL1B secr inh	LDHA inh	DT40 TDP1 CPT	RORgamma inh	Gal4-VP16 FLuc	TDP1 cell noCPT
CN1C(=O)/C(=C2\SC(N3CCCCCC3)=NC2=O)c2ccccc21	-15	-5	?	-10%	-2%	?
COCc1ccc(CNC(=O)/C=C/c2sccc2C)cc1	.	6	.	.	.	.
CCOc1ccc2c(c1)-c1c(ssc1=S)C(C)(C)N2C(=O)CSC1=NCCS1	-54*	1	?	3.2µM*	7%	12µM*
COc1cc(NC(=O)c2cnc(NCc3ccc4c(c3)OCO4)nc2C)cc(OC)c1	.	14	.	.	.	.
CCN(CC)S(=O)(=O)c1ccc(N2CCOCC2)c(NC(=O)c2ccc3ccccc3c2)c1	8	3	?	17%	-7%	21µM*
CCOC(=O)C1=C(C)C/C(=N\NC(=O)c2ccccc2O)CC1	1	-5	8.2µM*	5µM*	10µM*	?
COc1ccc(S(=O)(=O)N2CCCN(S(=O)(=O)c3ccc(OC)cc3C)CC2)c(C)c1	-21	1	23µM*	?	-4%	?
O=C(Nc1cccc(Br)c1)Nc1ccc2c(c1)N(C(=O)c1ccccc1)CC2	.	4	.	.	.	.
Cn1nc(C(=O)Nc2nc(-c3ccc(F)cc3)cs2)ccc1=O	?	-1	?	23%	0%	6.5µM*
COC(=O)[C@@]12CCCCN1[C@H](c1ccc(SC3CCCCC3)c(OC)c1)[C@@H]1C(=O)N(C)C(=O)[C@@H]12	-25	4	?	.	.	?
Cc1oc2cc(OS(C)(=O)=O)ccc2c(=O)c1-c1ccc(Br)cc1	.	2	.	.	.	.
COc1ccc(-c2ccc(OC)c([C@H]3[C@H]4C=CC[C@@H](C)[C@@H]4C(=O)N3Cc3ccccc3)c2)cc1	41	-3	15µM*	-15%	-8%	15µM*
Cc1ccc(NC(=O)COc2ncnc3ccc(Br)cc23)cc1C	.	-2	.	.	.	.
CCCCCCn1nc(C(=O)Nc2ccc(OC)c(NC(C)=O)c2)c2ccccc2c1=O	.	-1	.	.	.	.
CCc1ccccc1NC(=O)CN1CCN(C(=O)c2oc3ccccc3c2C)CC1	.	-1	.	.	.	.
CCCNC(=O)c1oc2ccc3c(c2c1C)C(=O)CC(C)(C)O3	?	-1	-17%	5%	-21%	?
COc1ccc(Cl)cc1NC(=O)c1ccc2c(=O)n3c(nc2c1)CCCC3	.	2	.	.	.	.
CCOC(=O)NC(C(Cl)(Cl)Cl)S(=O)(=O)c1ccccc1 (stereo not given)	-87*	-5	?	-42%	?	?
CC(C(=O)N1CCc2ccccc21)N1CCN(c2ccccn2)CC1 (stereo not given)	0	-3	-15%	-10%[10 µM]	-6%	-15%
O=C(NCc1ccccc1)c1cc2ccc(O)cc2oc1=O	12	-6	?	2.2µM*	7.1µM*	?

Screens from PubChem.
